Source: PubChem BioAssay
Cardiac RTF inh: cardiac RTF calcium desensitization; P19429+P45379; AID 493244; inhibition, % at 7.15 µM; IANBD-labeled cardiac RTF, Ca2+ fluorescence; 340,000 tested, 0.12% active;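 active means inhibition above the mean inhibition of all tested compounds plus 3 SD, cut at about 17% in these data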;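 further: assay run at fixed EC70 calcium of 1.6 mM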
IDE cell inh: inhibits human insulin-degrading enzyme in HEK cells; inhibition, % at 5.59 µM; 320,000 tested, 0.41% active; FAbetaB cleavage, fluorescence polarization; P14735;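 active means percent inhibition above the average of all tested compounds plus 3 SD, set per screening campaign, cut at about 16% in these data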;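 further: IDE supplied by intact live HEK cells; FP after avidin binding of uncleaved biotin substrate so inhibition keeps polarization high; 0% = DMSO wells and 100% = 60 µM reference IDE inhibitor Ii1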
IDE act: IDE (human) activation, cell-based | AID 493087 | HEK cells, FAbeta-B cleavage, fluorescence polarization; 0% vehicle, 100% cell-free pure enzyme wells | activation, % at 5.96 µM | 340,000 tested, 0.073% active;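 active means activation above the mean of all tested compounds plus 3 SD, set per screening campaign, cut at about 17% in these data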
cardiac RTF act: increases calcium sensitivity of human cardiac regulated thin filaments. P19429+P45379. IANBD-labeled TnC RTF fluorescence at EC20 calcium; 0% EC20 calcium, 100% full calcium. activation, % at 7.2 µM. 340,000 tested, 0.24% active. AID 493008;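 active means activation above the mean over all tested compounds plus 3 SD, cut at about 30% in these data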;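 further: rise in fluorescence read as greater calcium sensitivity of cardiac thin filaments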
CRFR2-BP antag: CRF-BP/CRF-R2 complex antagonism | HEK293 CRF-R2/CRF-BP, CRF-induced calcium fluorescence | AID 588475 | inhibition, % at 11.8 µM | 350,000 tested, 0.59% active;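 active means inhibition of the ligand-induced calcium signal above about 50% at the single tested concentration, limit read from the data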
CRFR2-BP ag: agonists of human CRF-binding protein/CRF-R2 receptor complex; AID 588473; 350,000 tested, 0.46% active; activation, % at 13.2 µM; HEK293 CRF-R2/CRF-BP, calcium dye fluorescence (FLIPR); percent of saturating CRF peptide response;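 active means activation of at least 50%, plus an integration ratio under a set limit after plate pattern correction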;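 further: plate controls were neutral control wells without compound for no effect and CRF at EC100 for full effect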
* = called active by the depositor; · = no result shown. Sampled rows, rich in hits. Any-hit rate of the full collection: about 1.5%.

SMILES	Cardiac RTF inh	IDE cell inh	IDE act	cardiac RTF act	CRFR2-BP antag	CRFR2-BP ag
COc1cccc2cc(-c3ccnc(=S)[nH]3)oc12	·	39*	·	·	·	·
O=C(COC(=O)C1CC1)Nc1c(Cl)cccc1C(F)(F)F	-17	5	2	3	2	-1
Cc1ccc(C(=O)OCC(=O)c2cc(C)n(CC3CCCO3)c2C)cc1 (stereo unspecified)	12	-7	5	0	79*	2
O=C1c2cccc3cccc(c23)C(=O)N1c1nccs1	-5	8	-2	-7	21	-2
COc1ccc(-c2cc(C(F)(F)F)c3c(n2)sc2c(O)cc(=O)[nH]c23)c(OC)c1	-70	13	-13	38*	-126	80*
O=c1c2ccccc2n(Cc2ccc(F)cc2)c(=O)n1C1CCCC1	2	0	2	2	81*	8
Cn1cc(/C=C2\SC(=S)N(NC(=O)c3ccccc3Cl)C2=O)c2ccccc21	-148	11	-21	74*	-118	70*
CC(=O)Nc1ccc([N+](=O)[O-])cn1	-3	-1	4	12	-6	2
COCCNC(=O)CN(CC1CCCO1)C(=O)CCC(=O)Nc1ccccn1 (stereo unspecified)	-2	1	4	1	57*	-1
Cc1ccc(C(=O)NC(=S)NNC(=O)c2ccccc2)cc1	-3	1	0	-5	34	121*
Cc1nn(C)c(C)c1NS(=O)(=O)c1c(C)n[nH]c1C	-7	-2	1	5	-8	0
COCCn1c(=NC(=O)/C=C/c2ccccc2)sc2cc(NC(C)=O)ccc21	-35	-1	2	33*	15	-1
COc1cc(C2C3CN(C)CC=C3C(C#N)=C(N)C2(C#N)C#N)ccc1OC(C)C (stereo unspecified)	-27	0	-5	42*	-14	16
COc1cc(OC)c(NC(=O)c2cc3ccccc3cc2O)cc1Cl	3	·	2	32*	-12	5
CC1C(=O)N(Cc2cn(Cc3ccco3)nn2)CCS(=O)(=O)N1Cc1ccc(-c2ccncc2)cc1 (stereo unspecified)	·	·	·	·	3	0
CCOC(=O)C(C)(C)N(Cc1ccc(Cl)cc1)S(=O)(=O)c1ccc(Cl)c([N+](=O)[O-])c1	·	-2	·	·	·	·
CCCOC(=O)c1ccc(Oc2cn[nH]c2-c2ccc(OCC)cc2O)cc1	-4	-5	2	-3	107*	-5
CN(/N=C/c1ccc(Cl)cc1Cl)c1ncc(Cl)cc1C(F)(F)F	3	5	5	3	63*	-1
CCCc1cnc(N2CCN(C(=O)c3ccc(OC)cc3)CC2)nc1	-4	1	-5	3	3	14
CC(=O)Nc1ccc(NC(=O)C(C)OC(=O)/C(C#N)=C/c2ccc(N(C)C)cc2)cc1 (stereo unspecified)	-118	10	-35	80*	-43	39
O=C(NC(=S)Nc1ccccc1F)c1ccc(Br)o1	5	4	-1	1	-1	0
COC(=O)C/C(O)=C(/N=Nc1cccc(C(F)(F)F)c1)C(=O)OC	-12	7	-3	22	-9	1
Cn1c2c(c(=O)n3ncnc13)CCCC2	1	17*	2	-4	5	1
Cc1ccccc1C(=O)NNC(=S)NC(=O)c1ccccc1	-17	-3	-5	10	16	160*
COc1ccc(C(=O)c2ccsc2N)cc1	-49	4	-1	65*	-3	6
SMILES	Cardiac RTF inh	IDE cell inh	IDE act	cardiac RTF act	CRFR2-BP antag	CRFR2-BP ag
C#CCOCCOCCOCCNc1nc(N2CCN(C(=O)CCCCCCCCCCNC(=O)Cn3cc(CCCCCN)nn3)CC2)nc(N2CCN(C(=O)CCCCCCCCCCNC(=O)[C@H]([C@@H](C)CC)n3cc(CCCCN=C(N)N)nn3)CC2)n1	-3	4	42*	-7	-110	31
CC(C)CCN(C(=O)CNC(=O)c1ccco1)C(C(=O)NC1CCCCC1)c1cccnc1 (stereo unspecified)	3	8	-1	-6	-5	1
O=C(NC(Cc1ccccc1)c1nc2ccccc2[nH]1)c1ccc(Cl)c([N+](=O)[O-])c1 (stereo unspecified)	-9	-5	6	-5	76*	0
COc1cccc(OC)c1CNC(=O)C1CCC(=O)N(CC2CCCCC2)C1 (stereo unspecified)	-5	0	1	-7	-13	0
Nc1nnc(SCc2ccc(F)cc2Cl)s1	-6	4	-2	10	58*	-7
CCN1CCN(c2nc3ccccc3nc2C(C#N)S(=O)(=O)c2ccc(C)cc2)CC1 (stereo unspecified)	-3	0	4	-3	12	2
CNc1nc2cc([N+](=O)[O-])c([N+](=O)[O-])cc2nc1NC	4	-8	2	1	66*	65*
Cc1ccccc1C(=O)NC(CC(C)C)C(=O)N1CCN(c2ccccc2)CC1 (stereo unspecified)	-10	-6	-1	-3	-7	0
O=C(Nc1cc(C(F)(F)F)ccc1Cl)C(Sc1cccc[n+]1[O-])c1ccccc1 (stereo unspecified)	-2	0	6	-5	-262	160*
CC(C)CCN1CCN(Cc2cccc3cccnc23)CC1CCO (stereo unspecified)	-3	9	4	0	-3	0
O=C1/C(=C/c2cccs2)SC(=S)N1NS(=O)(=O)c1ccccc1	6	0	-2	-6	27	1
O=C(NNC(=O)C1CC(c2cccs2)=NO1)Nc1ccc(Cl)cc1 (stereo unspecified)	-6	-1	-3	2	-9	-2
COc1ccc(NC(=O)CN2CCC3(O)CCCCC3C2c2cc(OC)ccc2OC)cc1 (stereo unspecified)	-4	0	-2	-1	51*	-1
CCNc1nc(NCC)n2c(SCc3ccc(F)cc3)nnc2n1	-13	-3	2	7	51*	0
CN(C)C(=O)CCc1ccc2c3c([nH]c2c1)[C@]1(CCc2ccccc2)[C@@H](C(=O)N2CCCCC2)C[C@H](CC(=O)NC(C)(C)C)C(=O)N1CC3	3	·	2	-8	-4	0
Cc1ccc(C(=O)CCC(=O)OCC(=O)N(C)c2c(N)n(Cc3ccccc3)c(=O)[nH]c2=O)cc1	-4	4	-1	-1	6	0
COc1ccc(/C=C2\Oc3cc(OCC(=O)N4CCC(C(=O)O)CC4)ccc3C2=O)c(OC)c1OC	1	-15	23*	7	9	-1
